Drawing on PubChem BioAssay, this text covers inhibition for 16 compounds.

Each structure is given as a SMILES string. A number with no mark means an inactive call. How the calls were made is not given here.

This assay deals with Pantothenate synthetase (Mycobacterium tuberculosis (strain ATCC 25618 / H37Rv)) (UniProt P9WIL5). The assay is described as follows: Coupled enzyme confirmation of inhibitors against recombinant Mtb PanC (AID 375).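 Further: 0% = full reaction with vehicle and 100% = no enzyme background.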 The conditions noted are these: coupled enzyme assay; at 10 µM, active compounds read high.
Sequence of Pantothenate synthetase (Mycobacterium tuberculosis (strain ATCC 25618 / H37Rv)) (P9WIL5 whole entry, looked up): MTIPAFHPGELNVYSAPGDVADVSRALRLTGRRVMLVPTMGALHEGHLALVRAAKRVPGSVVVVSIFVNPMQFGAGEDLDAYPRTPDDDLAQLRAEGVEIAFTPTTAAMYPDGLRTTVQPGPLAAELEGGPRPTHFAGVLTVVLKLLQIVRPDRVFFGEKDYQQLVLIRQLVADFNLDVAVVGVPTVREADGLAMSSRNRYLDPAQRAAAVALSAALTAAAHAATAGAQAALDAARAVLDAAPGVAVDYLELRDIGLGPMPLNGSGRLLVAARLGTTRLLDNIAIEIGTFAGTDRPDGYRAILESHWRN
Take `CCS(=O)(=O)N1CCCC(C(=O)NCc2cccc(OC)c2)C1` (stereo unspecified): the inhibition is 1%.

Take `O=C(NC1CCCc2ccccc21)C1CCN(S(=O)(=O)c2cnc[nH]2)CC1` (stereo unspecified): the inhibition was 2%.

Turning to `Cc1cc(C(=O)CN2C(=O)c3ccccc3C2=O)c(C)n1Cc1cccs1`, the inhibition was 0%.

On to `O=C(Cn1cccc1C(=O)c1ccccc1)NCCN1CCOCC1`, for which the inhibition is 0%.

Turning to `CCC(=O)N1CCc2cc(S(=O)(=O)CCC(=O)Nc3nc(C)cs3)ccc21`, the inhibition is 5%.

Turning to `COc1ccc(-n2c(SCC(=O)c3c(N)n(C)c(=O)n(C)c3=O)nc3ccccc32)cc1`, the inhibition was 0%.

`CCOc1ccc(OCc2cccc(C(=O)N3CCCC3)c2)cc1`: the inhibition was 6%.

In the case of `CC1(C)CC(=O)C(C(=O)CCCCC(=O)C2C(=O)CC(C)(C)CC2=O)C(=O)C1`, the inhibition was 0%.

As for `C=CCSc1ncccc1C(=O)O`, the inhibition was 0%.

Consider `COc1ccc(OC)c2[nH]c(=O)c(CCNC(=O)CC(C)C)cc12`, for which the inhibition is 2%.

On to `C[C@]12CC[C@@H]3c4ccc(O)cc4CC[C@H]3[C@@H]1CC[C@@H]2OC(=O)CCC(=O)O`, for which the inhibition is 8%.

Take `COc1ccc(S(=O)(=O)N2CCN(CC(=O)Nc3ccc(C)c(F)c3)CC2)cc1`: the inhibition was 0%.

As to `COc1cccc(N2CCN(C(=O)C3C4C=CC5(CN(Cc6ccccc6Cl)C(=O)C35)O4)CC2)c1` (stereo unspecified), the inhibition was 0%.

`Clc1ccc(Cn2c(CN3CCCC3)nc3ccccc32)cc1`: the inhibition is 8%.

For `Cc1ccc(NCc2nnc(SCC(=O)N3CCCCC3)n2CC2CCCO2)c(C)c1` (stereo unspecified), the inhibition was 3%.

For `CCOC(=O)CCc1c(C)nc2cc(-c3ccc(F)cc3)[nH]n2c1=O`, the inhibition was 0%.

The term inhibition denotes the percentage by which the read-out fell short of the control.
